Some compounds were tested as several samples or in several runs, with calls that do not always agree. Calls of active or inactive are those of the source. The calls were made as follows: active = hit-call score of the fitted dose curve at least 0.9, where 1 is the maximum; inactive = score below 0.9.
Legend:
[1] = BSK_hDFCGF_SRB: Viability Assessment in the BioMAP Diversity Plus: hDFCGF Assay (AID 2283061); conditions: primary human foreskin fibroblasts;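 also: cells exposed to compound for 24 h before the read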
Outline: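 Viability was read as total protein: after 10% TCA fixation, wells were stained with 0.1% sulforhodamine B and read at 560 nm. Primary human foreskin fibroblasts were dosed for 24 h, with bidirectional fitting versus DMSO.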

[2] = read-out: TIMP metallopeptidase inhibitor 1 (TIMP1), TIMP1 (gene 7076); test: BSK_hDFCGF_TIMP1: BioMAP Diversity Plus: hDFCGF Assay for TIMP metallopeptidase inhibitor 1 (TIMP1) Biomarker Activity (AID 2283062); conditions: primary human foreskin fibroblasts; actives raise or lower the signal
Outline: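 TIMP-1 measured by ELISA 24 h after chemical dosing of primary human skin fibroblasts, with gain or loss fitted relative to DMSO. Parallel SRB staining (560 nm) monitored overt cytotoxicity.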

[3] = read-out: Monokine induced gamma interferon (MIG), CXCL9 (gene 4283); test: BSK_hDFCGF_MIG: BioMAP Diversity Plus: hDFCGF Assay for Monokine induced gamma interferon (MIG) Biomarker Activity (AID 2283063); conditions: primary human foreskin fibroblasts; actives raise or lower the signal
Outline: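 Human primary foreskin fibroblasts in the hDFCGF system, exposed to test chemical for 24 h; MIG measured by ELISA. Bidirectional curve fitting against DMSO negative control as activity baseline.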

[4] = read-out: Matrix Metallopeptidase 1 (MMP1), MMP1 (gene 4312); test: BSK_hDFCGF_MMP1: BioMAP Diversity Plus: hDFCGF Assay for Matrix Metallopeptidase 1 (MMP1) Biomarker Activity (AID 2283064); conditions: primary human foreskin fibroblasts; actives raise or lower the signal
Outline: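 ELISA read-out of MMP1 from human foreskin fibroblasts (primary skin cells), 24 h post-dose. Gain or loss of signal was fitted bidirectionally versus DMSO negative control; cytotoxicity was checked by SRB in parallel cultures.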

[5] = read-out: Vascular cell adhesion molecule 1 (VCAM1), VCAM1 (gene 7412); test: BSK_hDFCGF_VCAM1: BioMAP Diversity Plus: hDFCGF Assay for Vascular cell adhesion molecule 1 (VCAM1) Biomarker Activity (AID 2283065); conditions: primary human foreskin fibroblasts; actives raise or lower the signal
Outline: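 ELISA readout of VCAM-1 on human dermal fibroblast primary cultures, 24 h after chemical exposure. Gain or loss of signal fitted in both directions against DMSO baseline.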

[6] = read-out: Plasminogen activator inhibitor-1 (PAI1), SERPINE1 (gene 5054); test: BSK_hDFCGF_PAI1: BioMAP Diversity Plus: hDFCGF Assay for Plasminogen activator inhibitor-1 (PAI1) Biomarker Activity (AID 2283066); conditions: primary human foreskin fibroblasts; actives raise or lower the signal
Outline: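 Human skin fibroblast cultures receive chemical for 24 h before PAI-1 is measured by ELISA; signal changes are fitted bidirectionally against DMSO-treated wells.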

[7] = read-out: Intercellular Adhesion Molecule 1 (ICAM1), ICAM1 (gene 3383); test: BSK_KF3CT_ICAM1: BioMAP Diversity Plus: KF3CT Assay for Intercellular Adhesion Molecule 1 (ICAM1) Biomarker Activity (AID 2283067); conditions: primary human keratinocytes with fibroblasts; actives raise or lower the signal
Outline: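 Cell-surface ICAM-1 was measured by ELISA 24 h after dosing primary human skin keratinocytes co-cultured with fibroblasts. Parallel SRB staining tracked overt cytotoxicity. Gain or loss of signal was fitted relative to DMSO.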

[8] = read-out: Interferon-gamma inducible Protein 10 (IP10), CXCL10 (gene 3627); test: BSK_KF3CT_IP10: BioMAP Diversity Plus: KF3CT Assay for Interferon-gamma inducible Protein 10 (IP10) Biomarker Activity (AID 2283068); conditions: primary human keratinocytes with fibroblasts; actives raise or lower the signal
Outline: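 KF3CT co-culture (keratinocytes + foreskin fibroblasts), 24 h compound, IP-10 by ELISA; bidirectional fit vs DMSO baseline.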

[9] = BSK_KF3CT_SRB: Viability Assessment in the BioMAP Diversity Plus: KF3CT Assay (AID 2283069); conditions: primary human keratinocytes with fibroblasts;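 also: total protein by sulforhodamine B staining as a cytotoxicity measure; read 24 h after compound addition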
Outline: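 SRB read-out at 560 nm (0.1% stain, TCA-fixed cells) gauges overt cytotoxicity in a human skin keratinocyte–fibroblast co-culture 24 h post-dosing. Signal change was fitted bidirectionally relative to DMSO control.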

[10] = read-out: Interleukin-1 alpha (IL1a), IL1A (gene 3552); test: BSK_KF3CT_IL1a: BioMAP Diversity Plus: KF3CT Assay for Interleukin-1 alpha (IL1a) Biomarker Activity (AID 2283070); conditions: primary human keratinocytes with fibroblasts; actives raise or lower the signal
Outline: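 Primary skin co-culture (keratinocytes, foreskin fibroblasts), 24 h exposure; ELISA for IL-1a; bidirectional curve fit vs DMSO.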

[11] = read-out: TIMP metallopeptidase inhibitor 2 (TIMP2), TIMP2 (gene 7077); test: BSK_KF3CT_TIMP2: BioMAP Diversity Plus: KF3CT Assay for TIMP metallopeptidase inhibitor 2 (TIMP2) Biomarker Activity (AID 2283071); conditions: primary human keratinocytes with fibroblasts; actives raise or lower the signal
Outline: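 Measurements come from ELISA detection of TIMP-2 at 24 hours in a dosed human keratinocyte and foreskin fibroblast co-culture. DMSO serves as negative control and baseline.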

[12] = read-out: Transforming growth factor beta 1 (TGFb1), TGFB1 (gene 7040); test: BSK_KF3CT_TGFb1: BioMAP Diversity Plus: KF3CT Assay for Transforming growth factor beta 1 (TGFb1) Biomarker Activity (AID 2283072); conditions: primary human keratinocytes with fibroblasts; actives raise or lower the signal
Outline: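 TGF-b1 ELISA on a 24 h dosed co-culture of human keratinocytes and foreskin fibroblasts; cytotoxicity tracked in parallel cultures by SRB staining.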

[13] = read-out: C-C motif chemokine 2 (Homo sapiens) (UniProt P13500); test: BSK_KF3CT_MCP1: BioMAP Diversity Plus: KF3CT Assay for Monocyte Chemoattractant Protein 1 (MCP1/CCL2) Biomarker Activity (AID 2283073); conditions: primary human keratinocytes with fibroblasts; actives raise or lower the signal
Outline: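 ELISA read-out of MCP-1, 24 h post-dose, in primary human skin keratinocytes co-cultured with fibroblasts. Parallel SRB staining monitors cytotoxicity; changes fitted both directions relative to DMSO.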

[14] = read-out: Matrix Metallopeptidase 9 (MMP9), MMP9 (gene 4318); test: BSK_KF3CT_MMP9: BioMAP Diversity Plus: KF3CT Assay for Matrix Metallopeptidase 9 (MMP9) Biomarker Activity (AID 2283074); conditions: primary human keratinocytes with fibroblasts; actives raise or lower the signal
Outline: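 ELISA read-out of MMP-9 at 24 h post-dosing in a co-culture of human skin keratinocytes and foreskin fibroblasts. Gain or loss of signal was fitted in both directions against DMSO.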

[15] = read-out: urokinase plasminogen activator (uPA), PLAU (gene 5328); test: BSK_KF3CT_uPA: BioMAP Diversity Plus: KF3CT Assay for urokinase plasminogen activator (uPA) Biomarker Activity (AID 2283075); conditions: primary human keratinocytes with fibroblasts; actives raise or lower the signal
Outline: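 Skin co-culture (keratinocytes + foreskin fibroblasts), human primary; 24 h post-dose; uPA by ELISA; gain/loss fit vs DMSO baseline.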

CD40, CD40 (gene 958) = test: BSK_LPS_CD40: BioMAP Diversity Plus: LPS Assay for CD40 Biomarker Activity (AID 2283076); conditions: primary human HUVEC with PBMC; actives raise or lower the signal
Outline: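 In the LPS system of human endothelial cells with peripheral blood mononuclear cells, CD40 levels were read by ELISA 24 h post-treatment. Signal changes in either direction were fitted against the DMSO baseline, with parallel SRB protein staining.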

[16] = read-out: E-selectin (Homo sapiens) (UniProt P16581); test: BSK_LPS_Eselectin: BioMAP Diversity Plus: LPS Assay for Eselectin Biomarker Activity (AID 2283077); conditions: primary human HUVEC with PBMC; actives raise or lower the signal
Outline: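 E-selectin ELISA on LPS-stimulated endothelial cell/PBMC co-cultures, read 24 h post-treatment; gains and losses fitted against DMSO. Parallel SRB staining (0.1% SRB after 10% TCA fixation, 560 nm) flags overt cytotoxicity.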

[17] = read-out: Interleukin-8 (IL8), CXCL8 (gene 3576); test: BSK_LPS_IL8: BioMAP Diversity Plus: LPS Assay for Interleukin-8 (IL8) Biomarker Activity (AID 2283078); conditions: primary human HUVEC with PBMC; actives raise or lower the signal
Outline: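 ELISA read-out of IL-8 after 24 h chemical treatment of LPS-activated endothelial/PBMC human primary co-cultures. Changes either up or down relative to DMSO; overt cytotoxicity checked by sulforhodamine B staining in parallel wells.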

[18] = BSK_LPS_SRB: Viability Assessment in the BioMAP Diversity Plus: LPS Assay (AID 2283079); conditions: primary human HUVEC with PBMC;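 also: total protein by sulforhodamine B absorbance as a cytotoxicity measure; measured one day after compound addition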
Outline: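 SRB viability endpoint: cells fixed with 10% TCA, stained with 0.1% SRB, read at 560 nm, 24 h post-dose. HUVEC/PBMC co-culture; signal change in either direction scored relative to DMSO.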

[19] = read-out: Interleukin-1 alpha (IL1a), IL1A (gene 3552); test: BSK_LPS_IL1a: BioMAP Diversity Plus: LPS Assay for Interleukin-1 alpha (IL1a) Biomarker Activity (AID 2283080); conditions: primary human HUVEC with PBMC; actives raise or lower the signal
Outline: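 Readout is IL-1a level by ELISA, 24 h post-dose, fitted as gain or loss relative to DMSO. System: LPS-activated human primary co-culture of vascular endothelium and peripheral blood mononuclear cells, with parallel SRB total-protein cytotoxicity.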

Measured: AC50

Sequence of E-selectin (Homo sapiens) (P16581 whole entry, looked up): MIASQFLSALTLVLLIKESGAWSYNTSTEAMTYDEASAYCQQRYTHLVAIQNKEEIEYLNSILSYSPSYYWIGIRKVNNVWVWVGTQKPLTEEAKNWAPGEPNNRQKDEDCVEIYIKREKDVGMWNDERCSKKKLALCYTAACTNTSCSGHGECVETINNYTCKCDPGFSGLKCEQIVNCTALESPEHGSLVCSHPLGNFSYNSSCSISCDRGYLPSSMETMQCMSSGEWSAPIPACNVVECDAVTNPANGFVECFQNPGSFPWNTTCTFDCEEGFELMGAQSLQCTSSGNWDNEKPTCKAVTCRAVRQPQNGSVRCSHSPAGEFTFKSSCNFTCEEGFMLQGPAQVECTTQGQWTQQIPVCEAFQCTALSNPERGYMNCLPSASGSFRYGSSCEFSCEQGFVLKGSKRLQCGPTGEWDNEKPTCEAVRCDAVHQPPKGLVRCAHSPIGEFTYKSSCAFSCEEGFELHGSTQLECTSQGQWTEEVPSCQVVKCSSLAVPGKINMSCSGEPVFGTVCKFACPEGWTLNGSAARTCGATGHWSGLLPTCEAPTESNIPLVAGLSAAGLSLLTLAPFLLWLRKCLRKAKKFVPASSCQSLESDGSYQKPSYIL

C=CCOC(=O)C(C)(C)OC(=O)c1cc(-n2c(=O)cc(C(F)(F)F)n(C)c2=O)ccc1Cl
active: [2] 30.3 µM | [4] 3.97 µM | [6] 3.51 µM | [8] 6.34 µM | [11] 27.9 µM | [13] 1.89 µM | CD40, CD40 (gene 958) 6.73 µM
inactive: all other assays above

Nc1c(Cl)c(F)nc(OCC(=O)O)c1Cl
inactive: all assays above

C=C(C)CN(CC)c1c([N+](=O)[O-])cc(C(F)(F)F)cc1[N+](=O)[O-]
active: [4] 3.92 µM | [8] 14.9 µM | CD40, CD40 (gene 958) 20 µM
inactive: all other assays above

CCCC(=NOCC)C1=C(O)CC(CC(C)SCC)CC1=O (configuration not stated)
inactive: all assays above

O=P(O)(O)CCCl
not listed: [5]
inactive: all other assays above

Clc1cccc(C(Cl)(Cl)Cl)n1
not listed: [5]
inactive: all other assays above

COC(=O)c1c(C(F)F)nc(C(F)(F)F)c(C2=NCCS2)c1CC(C)C
active: [8] 21.8 µM | CD40, CD40 (gene 958) 7.78 µM | [18] 31.9 µM
inactive: all other assays above

CN=C=S
inactive: all assays above

COP(=O)(OC)O/C(C)=C/C(=O)N(C)C
inactive: all assays above

COCC(C)N(C(=O)CCl)c1c(C)csc1C (configuration not stated)
active: [6] 20 µM
inactive: [1] | [2] | [3] | [4] | [6] | [7] | [8] | [9] | [10] | [11] | [12] | [13] | [14] | [15] | CD40, CD40 (gene 958) | [16] | [17] | [18] | [19]

CC(C)(C)C(=O)C(Oc1ccc(Cl)cc1)n1cncn1 (configuration not stated)
inactive: all assays above

Clc1nc(Cl)nc(Nc2ccccc2Cl)n1
active: [1] 31.7 µM | [3] 29.1 µM | [6] 27.2 µM
not listed: [5]
inactive: all other assays above

COC(=O)NS(=O)(=O)c1ccc(N)cc1
inactive: all assays above

From PubChem BioAssay (EPA / NIEHS)
